# High-throughput results from PubChem BioAssay.
# PrPC surface inh = cell surface PrPC inhibition, primary TR-FRET screen. P04156. TR-FRET read-out. inhibition, % at 13.8 µM. actives 0.43% (n = 370,000); in the data active means inhibition above about 24%; further: 0% = median of the test wells and 100% = reference compound wells
# PrP 5UTR inh = suppresses PrP 5' UTR mRNA reporter expression; cell-based PrP 5' UTR mRNA reporter, plate reader; inhibition, % (no concentration beside the values); actives 0.35% (n = 340,000); AID 488862; in the data active means inhibition above about 52%; further: 0 = median of the neutral control wells
# VHR inh abs = DUSP3 (human) phosphatase inhibition; inhibition, % at 13.3 µM; actives 0.52% (n = 290,000); recombinant VHR phosphatase, pNPP absorbance; AID 1654; P51452; in the data active means inhibition above about 50%
# 3CLpro inhibitor = SARS-CoV 3CLpro protease inhibition | recombinant SARS-CoV 3CLpro, quenched FRET peptide cleavage | inhibition, % at 6 µM | actives 0.14% (n = 290,000); in the data active means inhibition above about 12%
# MazEF act = activators of E. coli MazEF toxin-antitoxin RNase; P0AE70; FAM/BHQ RNA-DNA oligo cleavage fluorescence, 5 h; actives 0.32% (n = 350,000); activation, % at 20 µM; AID 504720; in the data active means activation above about 50%
# Mtb hypoxia rep = inhibitors of hypoxia-regulated fluorescent reporter in Mycobacterium tuberculosis; fluorescence inhibition, % (concentration not given with the values); actives 0.1% (n = 300,000); AID 1159583; M. tuberculosis hypoxia-regulated fluorescent reporter, fluorescence; in the data active means fluorescence inhibition mostly above about 23%, no sharp cut-off; inactive means mostly below about 17%
# PrPC TRFRET cf = confirmation of inhibitors of cell surface human prion protein; AID 743200; actives 65% (n = 1,500); shares compounds with PrPC surface inh; cell surface PrPC level, TR-FRET; inhibition, % at 13.8 µM; in the data active means inhibition above about 25%
# LD9 cytotox = kills or reduces viability of LD9 cells in PrPc counter-screen; shares compounds with PrPC surface inh; LD9 cells cytotoxicity, luminescence viability; inhibition, % at 13.8 µM; actives 29% (n = 1,500); AID 743201; in the data active means inhibition above about 9.5%
# * hit, by the source's call; nt = not tested or not shown. Compounds with a hit are over-represented: about 1.5% of the library has one in this group of screens.
SMILES,PrPC surface inh,PrP 5UTR inh,VHR inh abs,3CLpro inhibitor,MazEF act,Mtb hypoxia rep,PrPC TRFRET cf,LD9 cytotox
CCc1nc2ccccc2c(C(=O)OCC(=O)Nc2cccc(S(=O)(=O)N3CCOCC3)c2)c1C,26.2*,-19.2,32.7,1.4,-4.9,11.1,12.1,10.3*
COc1ccc(-c2cn3c(C)c(C(=O)Nc4ccncc4)sc3n2)cc1,10.2,-8.9,33.5,-3.4,16.0,9.1,nt,nt
CC(CC(=O)Nc1cccnc1)=NNC(=O)C(=O)NC(C)C,nt,nt,nt,nt,nt,-10.0,nt,nt
Cc1cccc(CS(=O)(=O)c2ncc(Cl)c(C(=O)NCc3ccccc3)n2)c1,25.9*,-0.8,16.5,-1.0,-8.9,-1.3,5.4,45.7*
O=c1c(Br)c(Br)cnn1-c1ccccc1,32.7*,-7.1,9.3,2.4,-2.2,nt,80.2*,97.7*
Cc1ccc(Cn2nc(C)c(NC(=O)c3cc(-c4ccco4)on3)c2C)cc1,nt,-31.5,44.7,-4.0,-0.6,11.4,nt,nt
COc1ccc(CCCC(=O)NN=Cc2ccccc2OC)cc1,nt,nt,nt,nt,nt,11.9,nt,nt
COc1ccccc1C=NNC(=O)CC(=O)NCc1ccccc1,nt,nt,nt,nt,nt,4.7,nt,nt
CC(C)(C)OC(=O)N1CCC(N[C@@H](Cc2ccccc2)C(=O)NCCc2c[nH]c3ccccc23)(C(=O)NC2CCCCC2)CC1,26.7*,nt,nt,nt,nt,nt,11.7,-4.0
N/C(=N\OC(=O)c1cccc(F)c1)c1ccccn1,-4.4,-49.9,-5.0,8.7,5.0,5.1,nt,nt
COC(=O)/C(C#N)=C/c1ccc(-c2ccc(S(N)(=O)=O)cc2)o1,-9.4,-26.1,-15.2,-3.4,5.7,19.4,nt,nt
CCC(=O)c1c(CC)c2n3c1CCC3CCC2 (stereo unspecified),nt,nt,nt,nt,nt,21.6,nt,nt
Cc1[nH]n(-c2ccccc2)c(=O)c1/C=N/NC(=O)c1cccc(F)c1,52.0*,9.2,3.0,-1.5,6.9,nt,53.8*,23.3*
Cc1cc(NC(=O)CSc2nc(CCC3CCCC3)nc3ccccc23)no1,43.1*,-19.9,9.7,1.5,-33.1,4.0,55.6*,-11.2
CNC(=O)[C@@]1(C)C=CC(Cc2ccccc2)N1C(=O)OC (stereo partly specified),nt,nt,nt,nt,nt,3.8,nt,nt
Clc1cccc(CNc2ccn3nc(-c4ccc(OCc5ccccc5)cc4)cc3n2)c1,37.1*,nt,nt,nt,nt,nt,31.6*,-7.5
S=C1NC2=C(C(c3ccc(Br)cc3)N1)N1CCC2CC1 (stereo unspecified),26.4*,-22.8,17.3,-7.6,-12.6,-3.5,25.3*,-0.4
CCOC(=O)C(CC)Sc1nnc2c3cc(C)ccc3n(C)c2n1 (stereo unspecified),30.1*,-13.8,15.4,3.6,4.6,2.3,34.5*,-4.9
CCC(=O)Nc1c2c(nn1-c1ccccc1C)CSC2,-4.7,-22.6,13.3,-4.5,3.7,5.3,nt,nt
CCCCCCOc1ccc(OC(=O)c2ccncc2)cc1,-5.3,-6.6,-13.2,-5.4,-12.2,nt,nt,nt
COc1ccc(C(=O)NNC(=O)CSc2nc(C(C)C)nc3ccccc23)cc1,80.5*,-15.3,20.4,-1.1,5.5,7.1,101.1*,-16.6
CCOC(=O)NC(=O)CSc1ccc2ccccc2n1,49.1*,-17.5,48.4,0.4,-5.2,1.8,48.8*,-8.7
CCc1cccc(CC)c1NC(=O)CO/N=C(\C)c1cccs1,34.5*,1.1,-21.6,-3.4,-3.0,nt,29.7*,-6.4
Cc1nn(Cc2ccc(Cl)cc2)c(C)c1NC(=O)c1cc(-c2ccco2)on1,32.4*,1.5,-4.3,3.1,-16.2,7.9,31.2*,4.1
NC(=O)c1cc(NC(=O)c2ccc(NS(=O)(=O)c3cccs3)cc2)cc(C(N)=O)c1,32.6*,-9.5,23.1,0.9,15.2,17.3,34.6*,3.7
SMILES,PrPC surface inh,PrP 5UTR inh,VHR inh abs,3CLpro inhibitor,MazEF act,Mtb hypoxia rep,PrPC TRFRET cf,LD9 cytotox
CCN1C(=O)C2C(c3ccc(-c4ccc(Cl)c(Cl)c4)cc3)N[C@@](Cc3ccccc3)(C(=O)OC)C2C1=O (stereo partly specified),nt,nt,nt,nt,nt,0.1,nt,nt
Cc1cccc(OCC(=O)NCCNC(=O)c2cnccn2)c1,-0.1,5.2,19.6,-2.2,-8.3,-2.6,nt,nt
CCN1CCSc2ccc(C(=O)NCc3cc(Br)ccc3OC)cc21,11.0,-8.1,37.0,3.5,-0.2,2.0,nt,nt
Cc1csc(NC(=O)CSc2sc3c(O)cc(=O)[nH]c3c2C#N)n1,25.6*,-31.5,23.1,-1.5,7.6,1.3,4.2,1.7
COc1ccc(C=Cc2nc3sc4c(c3c(=O)o2)CCC4)cc1,nt,nt,nt,nt,nt,2.0,nt,nt
O=C(O)c1ccc(NN=C2CCSc3ccc(F)cc32)cc1,nt,nt,nt,nt,nt,3.9,nt,nt
Cc1cc2ccccc2n1CCNC(=O)C1CCCC1,39.9*,-28.0,23.7,1.2,10.8,nt,3.7,1.3
COc1ccc(-n2nnnc2CNC(=O)C2CC(=O)N(c3ccc(F)cc3)C2)cc1 (stereo unspecified),30.9*,nt,nt,nt,-1.1,nt,3.5,-2.6
O=C(COc1cccc2c1CCN(Cc1ccccc1)C2=O)N1CCCCC1,29.2*,-7.9,14.7,-1.5,3.7,12.5,18.3,-2.6
COc1ccc(N2CCn3c2nc2c3c(=O)n(CCc3ccccc3)c(=O)n2C)c(OC)c1,nt,nt,13.8,-0.5,nt,-64.5,nt,nt
CCS(=O)(=O)c1ncc(Cl)c(C(=O)Nc2ccc(S(=O)(=O)N(C)c3ccccc3)cc2)n1,88.9*,-5.8,38.3,1.2,7.5,nt,102.2*,96.7*
Cc1cc2ccccc2n1CCNC(=O)C1CC1,28.4*,-10.1,33.0,-3.7,-22.1,-2.3,7.2,-1.9
CO[C@H]([C@H](C)/C=C/N(C)C=O)[C@@H](C)C(=O)CC[C@H](C)[C@H](O)[C@H](C)[C@H]1OC(=O)/C=C/C(C)=C/C[C@H](O)C[C@@H]2C=CC[C@@H](C[C@H](OC)[C@@H](C)[C@@H](OC)C[C@@H](OC)[C@@H]1C)O2,47.8*,nt,nt,nt,nt,nt,39.0*,26.4*
Cc1cc(NC(=O)CSc2nc(-c3cccs3)nc3ccccc23)no1,43.9*,-4.6,nt,nt,0.2,3.1,101.8*,-1.5
Cc1ccc(-c2nc3ccccc3n3c(C)nnc23)cc1,nt,nt,3.8,-0.2,nt,nt,nt,nt
Cc1cc(C)nc(NS(=O)(=O)c2ccc(NC(=O)CSc3nc(-c4ccccc4)c(C#N)c(=O)[nH]3)cc2)n1,50.0*,-36.1,28.3,-1.1,-0.8,6.5,72.2*,-2.4
C=C[C@@]1(C)CC(=O)[C@]2(O)[C@@]3(C)[C@@H](O)CCC(C)(C)[C@@H]3[C@H](O)[C@H](OC(C)=O)[C@@]2(C)O1,33.8*,1.0,nt,nt,7.6,nt,26.1*,-8.8
